An excerpt weighted towards active compounds, which were near 4.7% of everything screened.
ATXN viability – cell viability loss in ATXN counter-screen; hit rate 0.49% among 400,000; Potency, µM (titrated, usually from 56.7 µM), hits mostly cytotoxic; S2 cells (HEK-293 line with an ATXN2-luciferase reporter) viability, CellTiter-Fluor protease fluorescence, 24 h; further: potency means the concentration at half of the fitted maximal effect; nearly all actives have a fitted effect of over 40% in size
DRD3 agonist – activates the human D3 dopamine receptor. P35462. D3R DiscoveRx beta-arrestin cells, luminescence, 90 min. max activation, %. hit rate 0.58% among 410,000. AID 652048; in the data active means max activation above about 30%; further: 0% is about no effect
Target sequence (P35462 whole entry, looked up): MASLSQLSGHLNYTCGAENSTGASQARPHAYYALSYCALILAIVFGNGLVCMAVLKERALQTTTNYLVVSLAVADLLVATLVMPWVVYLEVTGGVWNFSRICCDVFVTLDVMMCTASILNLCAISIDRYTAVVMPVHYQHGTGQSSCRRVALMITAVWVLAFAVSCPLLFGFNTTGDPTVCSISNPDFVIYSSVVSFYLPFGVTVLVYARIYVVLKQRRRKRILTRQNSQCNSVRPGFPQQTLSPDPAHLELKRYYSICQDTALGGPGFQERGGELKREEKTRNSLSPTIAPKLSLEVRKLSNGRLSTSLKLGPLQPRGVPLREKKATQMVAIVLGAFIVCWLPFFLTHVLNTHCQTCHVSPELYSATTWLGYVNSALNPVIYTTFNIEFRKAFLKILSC
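Agonist mode: compounds and dopamine controls were applied to plated cells for 90 min at 37 degrees C after an overnight attachment at 1500 cells/well. Luminescent read-out followed 30 - 60 minutes at room temperature with DiscoveRx detection reagent.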
TGFb inhibitor – inhibitors of TGF-b signaling; AID 588855; Potency, µM (titrated, usually from 46.1 µM), without a hit: at the top dose activity, negative = inhibition, actives largely listed as inhibitors; HepG2 CAGA-GFP TGF-b/SMAD3 reporter, GFP fluorescence, 18 h; TGF-beta stimulated, 500 pg/mL final; hit rate 1.2% among 410,000; further: potency means the concentration at half of the fitted maximal effect; on the % scale 0 is the no-effect control and ±100 the full control effect; nearly all actives have a fitted effect of over 65% in size
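HEPG2 CAGA-GFP reporter cells (1000/well, DMEM with 1% FBS) received compounds, then recombinant TGF-beta at 500 pg/mL final for 18 hours at 37 degrees C. Per-cell GFP summed per well was normalised to unstimulated and stimulated DMSO controls before curve fitting.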
ATXN2 expr inh – inhibitors of ATXN2 expression; HEK-293 ATXN2-luciferase reporter, luminescence, 24 h; hit rate 0.72% among 360,000; Potency, µM (highest dose often 57 µM), for inactives: at the highest dose activity change, negative = inhibition, most hits filed as inhibitors; further: potency means the concentration at half of the fitted maximal effect; on the % scale 0 is the no-effect control and ±100 the full control effect; nearly all actives have a fitted effect of over 55% in size
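qHTS (up to 57 uM final) was run with 24 h compound exposure of reporter cells at 37 °C. Each well was multiplexed: SteadyGlo luminescence measured ATXN2-luciferase expression after a fluorogenic Gly-Phe-AFC viability readout (25 uM final).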
HepG2 tox – kills HepG2 cells in TGF-b inhibitor counter-screen | Potency, µM (top dose mostly 46.1 µM), without a hit: at the highest dose activity change, negative = cytotoxicity, hits mostly cytotoxic | hit rate 0.76% among 410,000 | HepG2 CAGA-GFP viability, ATP luminescence, 18 h | AID 588856; further: potency means the concentration at half of the fitted maximal effect
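HepG2 CAGA-GFP cells (1000/well, DMEM with 1% FBS) received compound, then TGF-beta at 500 pg/mL final, and were incubated 18 hours at 37 degrees C. Viability was read by CellTiter-Glo luminescence. Media-only wells were set as complete cell-killing and DMSO as no toxicity.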
DRD3 antagonist – D3 dopamine receptor (human) antagonism. P35462. D3R cells, DiscoveRx beta-arrestin luminescence, antagonist mode; active compounds read low. max response, negative = inhibition, %. hit rate 2.5% among 360,000. AID 652054; in the data active means max response below about -50%; inconclusive means no clear call, values can overlap the other calls; further: on the % scale 0 is the no-effect control and ±100 the full control effect
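Cells plated overnight at 1500 cells/well, then exposed to library compounds with dopamine controls for 90 minutes at 37 degrees C. DiscoveRx reagent added for 30–60 minutes at room temperature; luminescence read, quantitative HTS format.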
Numbers without * were called inactive. Unless noted, the call rests on the fitted dose curve; in most records, active means well fitted curve in the direction sought with a large enough effect; inconclusive means small, poorly fitted or top-dose-only effect, or another doubt; inactive means no such curve, though single readings can be large; an effect the other way counts as inactive or inconclusive.

CCCCOc1ccc(NC(=O)CSc2nnnn2C)cc1 was read as ATXN viability inactive, DRD3 agonist -5, TGFb inhibitor -6%, ATXN2 expr inh 24%, HepG2 tox -48% and DRD3 antagonist -113*.
O=C(NC(c1ccccc1)c1c(O)ccc2ccccc12)c1ccccc1Cl (centres undefined) was read as ATXN viability inactive, DRD3 agonist 0, TGFb inhibitor inconclusive, ATXN2 expr inh inconclusive, HepG2 tox -77% and DRD3 antagonist 23.
Screening COc1ccccc1N1CCN(CCCCCCOc2ccc(F)cc2)CC1 returned ATXN viability inconclusive, DRD3 agonist -5, TGFb inhibitor inconclusive, ATXN2 expr inh inconclusive, HepG2 tox -60% and DRD3 antagonist -52*.
For O=C(CSc1nc(C2CC2)nc2sc3c(c12)CCCC3)NCc1ccco1 the results were ATXN viability inactive, DRD3 agonist -4, TGFb inhibitor -3%, ATXN2 expr inh 3%, HepG2 tox 0% and DRD3 antagonist -112*.
`CC(=O)N1CCc2c(sc(NC(=O)C3CC3)c2-c2nc3ccccc3s2)C1` gave ATXN viability inconclusive, DRD3 agonist -1, TGFb inhibitor inconclusive, ATXN2 expr inh 32µM*, HepG2 tox -8% and DRD3 antagonist 11.
`O=C(CCC(=O)Nc1ccc(Br)cc1)N/N=C/c1cc([N+](=O)[O-])ccc1O` gave ATXN viability inactive, DRD3 agonist -15, TGFb inhibitor 5%, ATXN2 expr inh inconclusive, HepG2 tox 5% and DRD3 antagonist -59*.
For Oc1cc(Nc2ccccc2)cc2cccnc12 the results were ATXN viability inconclusive, TGFb inhibitor 32µM*, ATXN2 expr inh 32µM* and HepG2 tox 11µM*.
For O=C(CCN1CCCCCC1)c1ccccc1 the results were ATXN viability inactive, DRD3 agonist 1, TGFb inhibitor 0%, ATXN2 expr inh 7%, HepG2 tox -3% and DRD3 antagonist -27.
Screening Cc1ccc(S(=O)(=O)c2nc(S(C)(=O)=O)sc2N2CCCC2)cc1 returned ATXN viability inactive, DRD3 agonist -4, TGFb inhibitor 16%, ATXN2 expr inh 5%, HepG2 tox 13% and DRD3 antagonist 5.
`CCOC(=O)C1CCCN(Cc2cn3c(-c4ccc(Br)cc4)nnc3s2)C1` (centres undefined) gave ATXN viability inactive, DRD3 agonist -16, TGFb inhibitor 10%, ATXN2 expr inh -8% and HepG2 tox -18%.
Screening C/C(CC(=O)Nc1ccc(Cl)c(C(F)(F)F)c1)=N\NC(=O)c1cccc(O)c1 returned ATXN viability inactive, DRD3 agonist 7, TGFb inhibitor -5%, ATXN2 expr inh 0%, HepG2 tox -2% and DRD3 antagonist 4.
O=C(NCc1ccccn1)c1ccc(NS(=O)(=O)c2cccc(Cl)c2)cc1 was read as ATXN viability inactive, DRD3 agonist -15, TGFb inhibitor 0%, ATXN2 expr inh -10%, HepG2 tox -42% and DRD3 antagonist -61*.
For Cc1cccc(CNC(=O)c2c3n(c(C)cc2=O)-c2ccccc2SC(c2sccc2C)C3)n1 (centres undefined) the results were ATXN viability inactive.
CCCCN(C)CCNC(=O)c1cc2c(-c3ccccc3F)nn(C)c2s1 was read as ATXN viability inconclusive, DRD3 agonist -38, TGFb inhibitor 11%, ATXN2 expr inh -27%, HepG2 tox -20% and DRD3 antagonist -95*.
`CC1CCN(CCCCOc2ccc(Br)cc2)CC1` gave ATXN viability inactive, DRD3 agonist -18, TGFb inhibitor 2%, ATXN2 expr inh -4%, HepG2 tox 5% and DRD3 antagonist -52*.
Cc1oc(-c2cccc(F)c2)nc1CN1CCCN(C(=O)c2ccco2)CC1 was read as ATXN viability inactive, DRD3 agonist -17, TGFb inhibitor -12%, ATXN2 expr inh -12%, HepG2 tox -5% and DRD3 antagonist -62*.
For CN(C)S(=O)(=O)c1cccc(-c2nn(-c3ccccc3)cc2/C=C2\SC(=S)NC2=O)c1 the results were ATXN viability inactive, DRD3 agonist 12, TGFb inhibitor 13µM*, ATXN2 expr inh -4%, HepG2 tox -8% and DRD3 antagonist 45.
C=C1C=C(C(F)F)n2ncc(C(=O)NCc3ccc(Cl)cc3Cl)c2N1 was read as TGFb inhibitor 5% and HepG2 tox 16%.
`O=S(=O)(c1ccc(F)cc1)c1nc(-c2ccc(F)cc2)oc1NCCN1CCOCC1` gave ATXN viability inactive, DRD3 agonist -13, TGFb inhibitor 19%, ATXN2 expr inh -12%, HepG2 tox 7% and DRD3 antagonist -14.
Screening CC1(C)CC2(C)OC(=N)C1(C#N)C2(C#N)C#N (centres undefined) returned ATXN viability inconclusive, DRD3 agonist -10, TGFb inhibitor 16µM*, ATXN2 expr inh inconclusive, HepG2 tox 16% and DRD3 antagonist -16.
Screening O=C(NC1CCCCC1)c1cc2c(Cl)nc3ccccc3c2s1 returned ATXN viability inactive, DRD3 agonist 8, TGFb inhibitor inconclusive, ATXN2 expr inh 3% and HepG2 tox 1%.
Screening Cc1cc(-c2csc(N)n2)c(C)n1CCc1ccccc1 returned ATXN viability inactive, DRD3 agonist 32*, TGFb inhibitor 2%, ATXN2 expr inh -35%, HepG2 tox -7% and DRD3 antagonist -19.
For Cc1cc(N2CCN(C(=O)Nc3ccc(F)cc3F)CC2)c2ccccc2n1 the results were ATXN viability inactive, DRD3 agonist -11, TGFb inhibitor 1%, ATXN2 expr inh -35%, HepG2 tox -20% and DRD3 antagonist -11.
`O=C(CCC(=O)Nc1cc(C(F)(F)F)ccc1Cl)N/N=C\c1cc([N+](=O)[O-])ccc1O` gave ATXN viability inconclusive, DRD3 agonist -23, TGFb inhibitor -18%, ATXN2 expr inh inconclusive, HepG2 tox -20% and DRD3 antagonist -70*.
NC(N)=NS(=O)(=O)c1ccc(N/C=C/C(=O)c2ccc(Cl)c(Cl)c2)cc1 was read as ATXN viability inactive, DRD3 agonist 5, TGFb inhibitor -20%, ATXN2 expr inh -31%, HepG2 tox -16% and DRD3 antagonist 4.
Screening CC(C)c1ccc(NC(=O)CSC2=Nc3ccccc3C3=NC(CC(=O)NCCc4ccccc4)C(=O)N23)cc1 (centres undefined) returned ATXN viability inconclusive, DRD3 agonist -2, TGFb inhibitor inconclusive, ATXN2 expr inh -15% and HepG2 tox 0%.
For Cc1nn(CCC(=O)NNC(=S)Nc2ccc(F)cc2)c(C)c1[N+](=O)[O-] the results were ATXN viability inactive, DRD3 agonist 2, TGFb inhibitor 2%, ATXN2 expr inh 0%, HepG2 tox 10% and DRD3 antagonist -77*.
Screening Cc1ccccc1C1C(C#N)=C2N=C(N)c3c(sc4c3CCCCC4)N2C2=C1C(=O)CCC2 (centres undefined) returned ATXN viability inactive, DRD3 agonist -7, TGFb inhibitor -1%, ATXN2 expr inh -24%, HepG2 tox -21% and DRD3 antagonist -76*.
